Results: article PMC11062922 (Nature Chemical Biology, 2023)
Like-named read-outs stand apart in the source and are kept apart here.

Legend:
CDKL5 = conditions: read-out: apparent Kd, n = 1
CLK4 = conditions: read-out: apparent Kd, n = 1
[1] = compound concentrations:100 nM and 1000 nM (sheet 'Lestaurtinib' of Supplementary Table 1),run:Lestaurtinib_02577_R1,Plate:MR016
[2] = compound concentrations:100 nM and 1000 nM (sheet 'Lestaurtinib' of Supplementary Table 1),run:Lestaurtinib_02577_R2,Plate:MR016
[3] = compound concentrations:100 nM and 1000 nM (sheet 'Lestaurtinib' of Supplementary Table 1),run:Lestaurtinib_02584_R1,Plate:MR017
[4] = compound concentrations:100 nM and 1000 nM (sheet 'Lestaurtinib' of Supplementary Table 1),run:Lestaurtinib_02584_R2,Plate:MR017
[5] = compound concentrations:100 nM and 1000 nM (sheet 'Lestaurtinib' of Supplementary Table 1),run:Lestaurtinib_02584_R3,Plate:MR017
[6] = compound concentrations:100 nM and 1000 nM (sheet 'Lestaurtinib' of Supplementary Table 1),run:Lestaurtinib_02606_R1,Plate:MR019
[7] = compound concentrations:100 nM and 1000 nM (sheet 'Lestaurtinib' of Supplementary Table 1),run:Lestaurtinib_02624_R2,Plate:MR020
[8] = compound concentrations:100 nM and 1000 nM (sheet 'Lestaurtinib' of Supplementary Table 1),run:Lestaurtinib_02766_R3,Plate:MR027

Lestaurtinib was tested, and the potency estimated from few doses (CDKL5; [1]) was 82.6 nM, the potency estimated from few doses (CDKL5; [2]) was 144 nM and the potency estimated from few doses (CDKL5; [3]) was 86.8 nM. For the same substance, the potency estimated from few doses (CDKL5; [4]) was 37.3 nM, the potency estimated from few doses (CDKL5; [5]) was 565 nM and the potency estimated from few doses (CDKL5; compound concentrations:100 nM and 1000 nM (sheet 'Lestaurtinib' of Supplementary Table 1),run:Lestaurtinib_02601_R1,Plate:MR018) was 966 nM. For the same substance, the potency estimated from few doses (CDKL5; compound concentrations:100 nM and 1000 nM (sheet 'Lestaurtinib' of Supplementary Table 1),run:Lestaurtinib_02601_R2,Plate:MR018) was 921 nM, the potency estimated from few doses (CDKL5; compound concentrations:100 nM and 1000 nM (sheet 'Lestaurtinib' of Supplementary Table 1),run:Lestaurtinib_02601_R3,Plate:MR018) was 143 nM and the potency estimated from few doses (CDKL5; [6]) was 58.1 nM. It also gave a potency estimated from few doses (CDKL5; compound concentrations:100 nM and 1000 nM (sheet 'Lestaurtinib' of Supplementary Table 1),run:Lestaurtinib_02606_R2,Plate:MR019) of 98.3 nM, a potency estimated from few doses (CDKL5; compound concentrations:100 nM and 1000 nM (sheet 'Lestaurtinib' of Supplementary Table 1),run:Lestaurtinib_02624_R1,Plate:MR020) of 75 nM and a potency estimated from few doses (CDKL5; [7]) of 137 nM. The potency estimated from few doses (CDKL5; compound concentrations:100 nM and 1000 nM (sheet 'Lestaurtinib' of Supplementary Table 1),run:Lestaurtinib_02741_R2,Plate:MR023) was 695 nM, the potency estimated from few doses (CDKL5; compound concentrations:100 nM and 1000 nM (sheet 'Lestaurtinib' of Supplementary Table 1),run:Lestaurtinib_02748_R3,Plate:MR024) was 149 nM and the potency estimated from few doses (CDKL5; compound concentrations:100 nM and 1000 nM (sheet 'Lestaurtinib' of Supplementary Table 1),run:Lestaurtinib_02752_R1,Plate:MR025) was 225 nM. For the same substance, the potency estimated from few doses (CDKL5; compound concentrations:100 nM and 1000 nM (sheet 'Lestaurtinib' of Supplementary Table 1),run:Lestaurtinib_02752_R3,Plate:MR025) was 226 nM, the potency estimated from few doses (CDKL5; compound concentrations:100 nM and 1000 nM (sheet 'Lestaurtinib' of Supplementary Table 1),run:Lestaurtinib_02765_R2,Plate:MR026) was 212 nM and the potency estimated from few doses (CDKL5; [8]) was 28.6 nM. For the same substance, the potency estimated from few doses (CDKL5; compound concentrations:100 nM and 1000 nM (sheet 'Lestaurtinib' of Supplementary Table 1),run:Lestaurtinib_02795_R2,Plate:MR022) was 1690 nM, the potency estimated from few doses (CDKL5; compound concentrations:100 nM and 1000 nM (sheet 'Lestaurtinib' of Supplementary Table 1),run:Lestaurtinib_02795_R3,Plate:MR022) was 55.9 nM and the potency estimated from few doses (CDKL5; compound concentrations:100 nM and 1000 nM (sheet 'Lestaurtinib' of Supplementary Table 1),run:Lestaurtinib_02802_R2,Plate:MR029) was 130 nM. The potency estimated from few doses (CDKL5; compound concentrations:100 nM and 1000 nM (sheet 'Lestaurtinib' of Supplementary Table 1),run:Lestaurtinib_02896_R1,Plate:MR030) was 336 nM, the potency estimated from few doses (CDKL5; compound concentrations:100 nM and 1000 nM (sheet 'Lestaurtinib' of Supplementary Table 1),run:Lestaurtinib_02896_R2,Plate:MR030) was 99.8 nM and the potency estimated from few doses (CDKL5; compound concentrations:100 nM and 1000 nM (sheet 'Lestaurtinib' of Supplementary Table 1),run:Lestaurtinib_02896_R3,Plate:MR030) was 1300 nM. It also gave a potency estimated from few doses (CDKL5; compound concentrations:100 nM and 1000 nM (sheet 'Lestaurtinib' of Supplementary Table 1),run:Lestaurtinib_03172_R1,Plate:MR031) of 298 nM, a potency estimated from few doses (CDKL5; compound concentrations:100 nM and 1000 nM (sheet 'Lestaurtinib' of Supplementary Table 1),run:Lestaurtinib_03172_R3,Plate:MR031) of 99.7 nM and a potency estimated from few doses (CDKL5; compound concentrations:100 nM and 1000 nM (sheet 'Lestaurtinib' of Supplementary Table 1),run:Lestaurtinib_03260_R2,Plate:MR033) of 460 nM. For the same substance, the potency estimated from few doses (CDKL5; compound concentrations:100 nM and 1000 nM (sheet 'Lestaurtinib' of Supplementary Table 1),run:Lestaurtinib_03260_R3,Plate:MR033) was 730 nM, the potency estimated from few doses (CLK4; compound concentrations:100 nM and 1000 nM (sheet 'Lestaurtinib' of Supplementary Table 1),run:Lestaurtinib_02339_R1,Plate:MR001) was 43.2 nM and the potency estimated from few doses (CLK4; compound concentrations:100 nM and 1000 nM (sheet 'Lestaurtinib' of Supplementary Table 1),run:Lestaurtinib_02339_R2,Plate:MR001) was 51.8 nM. It also gave a potency estimated from few doses (CLK4; compound concentrations:100 nM and 1000 nM (sheet 'Lestaurtinib' of Supplementary Table 1),run:Lestaurtinib_02339_R3,Plate:MR001) of 29.6 nM, a potency estimated from few doses (CLK4; compound concentrations:100 nM and 1000 nM (sheet 'Lestaurtinib' of Supplementary Table 1),run:Lestaurtinib_02364_R2,Plate:MR002) of 35.4 nM and a potency estimated from few doses (CLK4; compound concentrations:100 nM and 1000 nM (sheet 'Lestaurtinib' of Supplementary Table 1),run:Lestaurtinib_02367_R2,Plate:MR003) of 78.8 nM. It also gave a potency estimated from few doses (CLK4; compound concentrations:100 nM and 1000 nM (sheet 'Lestaurtinib' of Supplementary Table 1),run:Lestaurtinib_02367_R3,Plate:MR003) of 56.1 nM, a potency estimated from few doses (CLK4; compound concentrations:100 nM and 1000 nM (sheet 'Lestaurtinib' of Supplementary Table 1),run:Lestaurtinib_02381_R1,Plate:MR004) of 62.4 nM and a potency estimated from few doses (CLK4; compound concentrations:100 nM and 1000 nM (sheet 'Lestaurtinib' of Supplementary Table 1),run:Lestaurtinib_02381_R2,Plate:MR004) of 34.7 nM. It also gave a potency estimated from few doses (CLK4; compound concentrations:100 nM and 1000 nM (sheet 'Lestaurtinib' of Supplementary Table 1),run:Lestaurtinib_02381_R3,Plate:MR004) of 51.1 nM, a potency estimated from few doses (CLK4; compound concentrations:100 nM and 1000 nM (sheet 'Lestaurtinib' of Supplementary Table 1),run:Lestaurtinib_02407_R2,Plate:MR005) of 17 nM and a potency estimated from few doses (CLK4; compound concentrations:100 nM and 1000 nM (sheet 'Lestaurtinib' of Supplementary Table 1),run:Lestaurtinib_02407_R3,Plate:MR005) of 22.9 nM. The potency estimated from few doses (CLK4; compound concentrations:100 nM and 1000 nM (sheet 'Lestaurtinib' of Supplementary Table 1),run:Lestaurtinib_02422_R1,Plate:MR006) was 27.9 nM, the potency estimated from few doses (CLK4; compound concentrations:100 nM and 1000 nM (sheet 'Lestaurtinib' of Supplementary Table 1),run:Lestaurtinib_02422_R3,Plate:MR006) was 48 nM and the potency estimated from few doses (CLK4; compound concentrations:100 nM and 1000 nM (sheet 'Lestaurtinib' of Supplementary Table 1),run:Lestaurtinib_02437_R1,Plate:MR007) was 25 nM. The potency estimated from few doses (CLK4; compound concentrations:100 nM and 1000 nM (sheet 'Lestaurtinib' of Supplementary Table 1),run:Lestaurtinib_02437_R2,Plate:MR007) was 71.7 nM, the potency estimated from few doses (CLK4; compound concentrations:100 nM and 1000 nM (sheet 'Lestaurtinib' of Supplementary Table 1),run:Lestaurtinib_02438_R1,Plate:MR008) was 19.3 nM and the potency estimated from few doses (CLK4; compound concentrations:100 nM and 1000 nM (sheet 'Lestaurtinib' of Supplementary Table 1),run:Lestaurtinib_02438_R3,Plate:MR008) was 141 nM. For the same substance, the potency estimated from few doses (CLK4; compound concentrations:100 nM and 1000 nM (sheet 'Lestaurtinib' of Supplementary Table 1),run:Lestaurtinib_02443_R1,Plate:MR009) was 80.9 nM, the potency estimated from few doses (CLK4; compound concentrations:100 nM and 1000 nM (sheet 'Lestaurtinib' of Supplementary Table 1),run:Lestaurtinib_02443_R2,Plate:MR009) was 75.8 nM and the potency estimated from few doses (CLK4; compound concentrations:100 nM and 1000 nM (sheet 'Lestaurtinib' of Supplementary Table 1),run:Lestaurtinib_02473_R1,Plate:MR010) was 58 nM. For the same substance, the potency estimated from few doses (CLK4; compound concentrations:100 nM and 1000 nM (sheet 'Lestaurtinib' of Supplementary Table 1),run:Lestaurtinib_02473_R2,Plate:MR010) was 35.2 nM, the potency estimated from few doses (CLK4; compound concentrations:100 nM and 1000 nM (sheet 'Lestaurtinib' of Supplementary Table 1),run:Lestaurtinib_02482_R2,Plate:MR011) was 86.4 nM and the potency estimated from few doses (CLK4; compound concentrations:100 nM and 1000 nM (sheet 'Lestaurtinib' of Supplementary Table 1),run:Lestaurtinib_02487_R2,Plate:MR012) was 73.6 nM. The potency estimated from few doses (CLK4; compound concentrations:100 nM and 1000 nM (sheet 'Lestaurtinib' of Supplementary Table 1),run:Lestaurtinib_02496_R2,Plate:MR013) was 98.1 nM, the potency estimated from few doses (CLK4; compound concentrations:100 nM and 1000 nM (sheet 'Lestaurtinib' of Supplementary Table 1),run:Lestaurtinib_02496_R3,Plate:MR013) was 54.4 nM and the potency estimated from few doses (CLK4; compound concentrations:100 nM and 1000 nM (sheet 'Lestaurtinib' of Supplementary Table 1),run:Lestaurtinib_02566_R1,Plate:MR014) was 47.9 nM. It also gave a potency estimated from few doses (CLK4; compound concentrations:100 nM and 1000 nM (sheet 'Lestaurtinib' of Supplementary Table 1),run:Lestaurtinib_02572_R1,Plate:MR015) of 74.6 nM, a potency estimated from few doses (CLK4; compound concentrations:100 nM and 1000 nM (sheet 'Lestaurtinib' of Supplementary Table 1),run:Lestaurtinib_02572_R2,Plate:MR015) of 41.6 nM and a potency estimated from few doses (CLK4; compound concentrations:100 nM and 1000 nM (sheet 'Lestaurtinib' of Supplementary Table 1),run:Lestaurtinib_02572_R3,Plate:MR015) of 53.8 nM. The potency estimated from few doses (CLK4; [1]) was 877 nM, the potency estimated from few doses (CLK4; [2]) was 830 nM and the potency estimated from few doses (CLK4; [3]) was 65.8 nM. It also gave a potency estimated from few doses (CLK4; [4]) of 67.9 nM, a potency estimated from few doses (CLK4; [5]) of 44.4 nM and a potency estimated from few doses (CLK4; [6]) of 78.2 nM. The potency estimated from few doses (CLK4; compound concentrations:100 nM and 1000 nM (sheet 'Lestaurtinib' of Supplementary Table 1),run:Lestaurtinib_02606_R3,Plate:MR019) was 45.4 nM, the potency estimated from few doses (CLK4; [7]) was 79.1 nM and the potency estimated from few doses (CLK4; compound concentrations:100 nM and 1000 nM (sheet 'Lestaurtinib' of Supplementary Table 1),run:Lestaurtinib_02624_R3,Plate:MR020) was 55.4 nM. The potency estimated from few doses (CLK4; compound concentrations:100 nM and 1000 nM (sheet 'Lestaurtinib' of Supplementary Table 1),run:Lestaurtinib_02724_R2,Plate:MR021) was 62.7 nM, the potency estimated from few doses (CLK4; compound concentrations:100 nM and 1000 nM (sheet 'Lestaurtinib' of Supplementary Table 1),run:Lestaurtinib_02724_R3,Plate:MR021) was 76.1 nM and the potency estimated from few doses (CLK4; compound concentrations:100 nM and 1000 nM (sheet 'Lestaurtinib' of Supplementary Table 1),run:Lestaurtinib_02741_R3,Plate:MR023) was 62 nM. It also gave a potency estimated from few doses (CLK4; compound concentrations:100 nM and 1000 nM (sheet 'Lestaurtinib' of Supplementary Table 1),run:Lestaurtinib_02748_R2,Plate:MR024) of 132 nM, a potency estimated from few doses (CLK4; [8]) of 69.4 nM and a potency estimated from few doses (CLK4; compound concentrations:100 nM and 1000 nM (sheet 'Lestaurtinib' of Supplementary Table 1),run:Lestaurtinib_02768_R2,Plate:MR028) of 1150 nM.
